A selection: hits, their analogues and other compounds. The true share with any hit is near 1.7%.
PTHR1 agonist: agonists of human PTHR1 parathyroid hormone receptor; Q03431; HEK293 GP2 PTHR1 cells, GloSensor cAMP luminescence, 1 h; Potency, µM (series often up to 115 µM), for the others: top-dose activation, usual class: activators; 0.075% of 410,000 active; further: nearly all actives have a fitted effect of over 55% in size
Target sequence (Q03431 whole entry, looked up): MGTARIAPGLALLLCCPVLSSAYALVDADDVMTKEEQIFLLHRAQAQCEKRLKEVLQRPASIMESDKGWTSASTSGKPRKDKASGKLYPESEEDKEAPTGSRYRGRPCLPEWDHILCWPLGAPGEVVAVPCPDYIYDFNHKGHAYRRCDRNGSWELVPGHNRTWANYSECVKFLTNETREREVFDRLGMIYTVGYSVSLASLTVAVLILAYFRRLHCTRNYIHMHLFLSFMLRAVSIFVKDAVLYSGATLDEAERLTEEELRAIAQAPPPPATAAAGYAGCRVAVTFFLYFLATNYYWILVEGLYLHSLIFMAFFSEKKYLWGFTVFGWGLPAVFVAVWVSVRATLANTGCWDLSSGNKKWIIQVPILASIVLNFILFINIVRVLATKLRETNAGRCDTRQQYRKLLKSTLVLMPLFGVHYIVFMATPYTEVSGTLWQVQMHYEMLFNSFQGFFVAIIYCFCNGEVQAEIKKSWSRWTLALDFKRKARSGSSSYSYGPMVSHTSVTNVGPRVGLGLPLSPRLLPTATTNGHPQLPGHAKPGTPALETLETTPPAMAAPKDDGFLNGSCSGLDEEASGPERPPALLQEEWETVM
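HEK-293-derived GP2 cells expressing PTHR1 and a GloSensor cAMP reporter, 3,000/well, plated overnight, given luciferin plus IBMX (each 0.5 mM as added) for 1 h at 37 °C, then compound for 1 h at 37 °C. Luminescence was read after 15 min at room temperature.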
GLP-1R inv ag: inverse agonists of human GLP-1 receptor | AID 624417 | HEK293 GLP-1R CRE-luciferase, luminescence, 24 h; GLP-1R form is constitutively active | Potency, µM (titrated, usually from 38.3 µM), without a hit: at the highest dose activity change, negative = inhibition, hits mostly inhibitors | P43220 | 1.6% of 410,000 active; further: on the % scale 0 is the no-effect control and ±100 the full control effect; nearly all actives have a fitted effect of over 55% in size
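HEK293 cells stably co-expressing constitutively active GLP-1R and a cAMP-responsive luciferase reporter were seeded in DMEM with 10% Nu serum, given compounds after 12 h, and incubated 24 h at 37 deg C. Luminescence was then read.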
GLP1R ag: activates the human GLP-1 receptor | 0.007% of 380,000 active | P43220 | HEK293 GLP-1R CRE-luciferase, luminescence, 4-6 h; cells express a hypersensitive GLP-1R form | Potency, µM (series often up to 45.6 µM), inactives show at the top dose activation, usual class: activators | AID 624172; further: % of control where 0% means no effect
HEK293 tox: cytotoxicity counter-screen for GLP-1 receptor inverse agonists; HEK293 cAMP-luciferase reporter cells, luminescence, 24 h; Potency, µM (doses to about 38.3 µM), without a hit: at the top dose activity change, negative = inhibition, usual class: inhibitors; 0.13% of 410,000 active; AID 624418;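 further: loss of luciferase light is scored as toxicity; on the % scale 0 is the no-effect control and ±100 the full control effect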
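Seeding density was 200 cells/uL; after overnight-length (12 h) culture, 23 nL compounds went on for 24 h at 37 °C. Readout used a luciferase detection reagent, luminescence taken after 12 min at room temperature.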
Starred values were filed as active, the others as inactive; i = inactive; ? = inconclusive; . = no result shown; [ ] = dose if it differs, or a comment. The call rests on the fitted dose curve; in most records, active means well fitted curve in the direction sought with a large enough effect; inconclusive means small, poorly fitted or top-dose-only effect, or another doubt; inactive means no such curve, though single readings can be large; an effect the other way counts as inactive or inconclusive. Potency means the concentration at half of the fitted maximal effect.

SMILES	PTHR1 agonist	GLP-1R inv ag	GLP1R ag	HEK293 tox
CC(=O)c1ccc(NC(=O)c2nc(-c3ccccc3)n(-c3ccccc3Cl)n2)cc1	-12.3%	?	.	-2.6%
Cc1ccc(Cl)cc1N1CCN(C(=O)C2CCN(c3nnc(-n4cccc4)s3)CC2)CC1	-91.2%	3.55µM*	-1.3%	-6.0%
CCCOc1ccc(-c2nc(N3CCN(C)CC3)c3ccccc3n2)cc1	-2.7%	?	33.5%	-7.6%
CC1=Nc2cc(C(=O)NC3CCCC3)ccc2Sc2ccc(Cl)cc21	-65.3%	1.58µM*	.	?
CCn1c(=O)c2cc(C(=O)NCCCN3CCN(c4ccc(F)cc4)CC3)sc2c2ccccc21	-8.6%	3.3%	-3.0%	10.2%
CN(Cc1ccccc1)C(=O)c1cc2ccccc2o1	-10.2%	6.2%	-1.5%	5.5%
COc1ccc(Cl)cc1NC(=O)C1Cc2cc(S(=O)(=O)N3CCCC3)ccc2N1C(C)=O (stereo not given)	-24.0%	?	2.8%	-1.6%
Cn1nnnc1SCCNCc1ccc(OCc2ccccc2)cc1	-4.4%	-3.9%	4.3%	2.6%
COc1cc(Cl)cc2c1Sc1ccccc1/C2=C/CCN(C)C	-15.9%	?	5.2%	10.9%
CCN1CCCC1CNC(=O)c1ccc(Sc2ccc(F)cc2)c([N+](=O)[O-])c1 (stereo not given)	i	?	10.4%	3.1%
COc1ccc(S(=O)(=O)N(CC(=O)Nc2cccc(C(F)(F)F)c2)c2ccc(C)cc2)cc1	-24.4%	10µM*	-3.7%	-3.0%
CCCN(CCC)C(=O)Cn1c(SCc2cccc(F)c2)nc2cccnc21	-6.4%	0.1%	.	1.2%
CC1=Nc2cc(C(=O)NC3CCCC3)ccc2Sc2ccc(C)cc21	i	5.01µM*	-2.2%	?
O=C(CN1CCN(S(=O)(=O)c2ccccc2)CC1)Nc1cccc(C(F)(F)F)c1	-21.0%	4.47µM*	2.8%	-26.1%
COc1ccc(CNC(=O)C2CCN(C(=O)c3csc(Nc4ccc(C)cc4)n3)CC2)cc1	-81.1%	7.94µM*	15.4%	-6.3%
Cc1cc(N)n2ncc(-c3ccc(F)cc3)c2n1	-31.1%	3.9%	8.1%	-11.6%
CC1CCCCC1NC(=O)CO/N=C/c1ccccc1OC(F)F (stereo not given)	-16.4%	10µM*	25.4%	-0.1%
COc1ccc(C(=O)c2cn(Cc3ccccc3F)c3cc4c(cc3c2=O)OCO4)cc1	?	0.1%	.	-1.3%
O=C(C1CCN(S(=O)(=O)Cc2ccccc2)CC1)N1CCN(c2ccc(F)cc2)CC1	-12.7%	0.3%	.	2.9%
O=C(Cc1ccccc1F)Nc1nc(-c2ccc(F)cc2)cs1	-21.5%	8.91µM*	2.2%	-7.8%
CCN(CC)S(=O)(=O)c1ccc2c(c1)nc(CCC(=O)Nc1cccc(C(F)(F)F)c1)n2CC	-30.3%[57.5 µM]	10µM*	0.6%	-21.3%
O=C(c1cnc(N2CCN(c3ccccn3)CC2)c2ccccc12)N1CCN(c2cccc(Cl)c2)CC1	-48.8%	2.24µM*	2.1%	-19.2%
CCOC(=O)c1cc(-c2ccccc2)sc1NC(=O)C(C)N1C(=O)NC(C)(c2ccc(Cl)cc2)C1=O (stereo not given)	-10.6%[57.5 µM]	5.62µM*	-5.0%	5.6%
Oc1ccc2ccccc2c1N=Nc1ccccn1	i	?	?	2.51µM*
COc1cc(CN(C(=O)c2ccc(Cl)cc2)C2CCS(=O)(=O)C2)cc(OC)c1OC (stereo not given)	-3.2%	17.8%	.	5.4%
SMILES	PTHR1 agonist	GLP-1R inv ag	GLP1R ag	HEK293 tox
O=C(C1COc2ccccc2O1)N1CCN(c2ccccc2O)CC1 (stereo not given)	-16.6%	-27.7%	4.2%	2.0%
Cc1cccc(CCNC(=O)c2ccc3c(c2)nc2n3CCCCC2)c1	-80.1%	?	.	-10.3%
CCc1c(-c2ccccc2)nc2ccccc2c1C(=O)NCc1ccc(C)cc1	-36.6%	?	.	-1.8%
Cc1ccccc1Nc1scc(-c2ccc(Cl)cc2)[n+]1-c1ccccc1C	-14.7%	10µM*	-1.2%	-18.6%
CCCC(CCC)C(=O)Nc1cccc(-c2cn3cccnc3n2)c1	i	6.7%	.	20.2%
COc1ccc(NC(=O)CCS(=O)(=O)c2ccccc2Cl)cc1S(=O)(=O)Nc1ccc(Cl)cc1	-10.1%	6.31µM*	9.3%	-29.8%
COC(=O)c1ccc(NC(=O)N2CCc3c([nH]c4ccccc34)C2c2ccc(C)cc2)cc1 (stereo not given)	?	4.47µM*	.	-16.6%
O=C(/C=C/c1ccc([N+](=O)[O-])cc1)Nc1ncc([N+](=O)[O-])s1	-31.1%	12.6µM*	-13.8%	?
CCOc1cc(/C=N/N=C/c2ccc(O)c(OCC)c2)ccc1O	i	4.9%	15.4%	-24.0%
O=C(O)c1ccc(C[n+]2c(-c3ccccc3)csc2Nc2ccccc2)cc1	-21.6%	23.6%	-2.0%	-10.5%
COc1ccc(-n2c(-c3ccccc3F)nc3c(cnn3-c3ccc(C)cc3)c2=O)cc1	i	7.08µM*	.	2.2%
Cc1csc(NC(=O)c2c(-c3c(F)cccc3Cl)noc2C)n1	-32.8%	?	-8.2%	-2.3%
O=C(c1cccs1)N1N=C(c2ccccc2)CC1c1ccccc1O (stereo not given)	i	8.91µM*	19.5%	-13.6%
COc1ccc(C(=O)Nc2ccncc2)cc1OC	-20.0%[57.5 µM]	158.5%	12.1%	9.2%
COc1ccccc1CNC(=O)CCC1N=C2c3ccccc3N=C(SCc3ccc(C)cc3C)N2C1=O (stereo not given)	-10.6%	?	.	-16.4%
Cc1ccc(-n2ncc3c(N4CCCCC4)ncnc32)cc1Cl	-32.2%	0.794µM*	.	2.3%
CN(C)CCCN(C(=O)c1ccc2ccccc2c1)c1nc2cc3c(cc2s1)OCO3	i	?	-0.7%	?
O=C(Nc1ccc(Cl)c(Cl)c1)Nc1ccccc1C(=O)O	-34.1%	5.62µM*	-6.1%	-7.2%
Oc1c(CN2CCCCC2)cc(Br)c2cccnc12	-37.4%	2.51µM*	-2.4%	?
COc1cc(-c2nnc(SCC(=O)N(Cc3ccccc3)C(C)(C)C)o2)cc(OC)c1OC	-4.0%[57.5 µM]	?	5.0%	26.1%
Cc1ccc(-n2nnnc2SCC(=O)Nc2ccc(N3CCN(C)CC3)cc2)c(C)c1	-22.5%	3.55µM*	12.0%	-16.0%
Cc1cccc(CNC(=O)C2CCN(S(=O)(=O)c3ccc4c(c3)CCCN4C(=O)C3CCC3)CC2)c1	-53.5%	?	.	-13.3%
Cc1nc2c(c(C)nn2C(C)(C)C)c(C)c1CCC(=O)Nc1ccc(F)cc1	-21.8%	-18.5%	-7.6%	-4.6%
COc1cc(NS(=O)(=O)c2cnc(N)nc2)cc(OC)c1	i	16.7%	.	-4.4%
